Measurements as given in PubChem BioAssay.

target: Streptavidin (Streptomyces avidinii) (UniProt P22629); assay: compounds binding control protein streptavidin – biophysical, small-molecule microarray, 635/667 nm fluorescence, artefact control for SMM compound annotation, primary screen (AID 1147); settings: higher = more signal;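 further: signal reflects streptavidin binding to arrayed compounds as a control protein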
Sequence (P22629 whole entry, looked up): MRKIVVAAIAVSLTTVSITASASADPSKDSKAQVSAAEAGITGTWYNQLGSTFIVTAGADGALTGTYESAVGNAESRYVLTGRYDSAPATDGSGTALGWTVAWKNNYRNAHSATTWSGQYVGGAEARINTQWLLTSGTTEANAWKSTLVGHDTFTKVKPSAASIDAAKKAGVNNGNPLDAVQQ

Row | SMILES | composite z-score
1 | C=CCN1C(=O)[C@@]2(CC=C)N=C(c3ccc(OCCCO)cc3)O[C@H]2c2ccccc21 | 0.26
2 | CCCC[C@@H]1C[C@H]1[C@@H](NC(=O)c1ccco1)c1ccc(-c2ccccc2)cc1 | 0.483
3 | C=C(C)[C@@H]1CC=C(C(O)C2C=CC3C(=O)N(C)C(=O)C3N2Nc2ccccc2)CC1 (some centres not stated) | 0.178
4 | O=C1C2C=CC(C(O)Cc3ccccc3)N(n3cnnc3)C2C(=O)N1Cc1ccccc1 (configuration not stated) | 0.0646
5 | C=C(COC)/C(=C/C[C@@H](OC(C)=O)c1ccc(OCCO)cc1)c1cnc2ccccc2c1 | 1.36
6 | COCCOC(=O)N1C(=O)[C@@]2(c3cc(C#CCNC(N)=O)ccc31)[C@H](C(=O)N1CCN(c3ncccn3)CC1)[C@H]1C(=O)O[C@H](c3ccccc3)[C@H](c3ccccc3)N1[C@@H]2c1ccc(OCCO)cc1 | 0.619
7 | C=CCOC(=O)[C@@H]1[C@H]2C(=O)O[C@H](c3ccccc3)[C@H](c3ccccc3)N2[C@H](c2ccc(OCCOC(=O)[C@@H]3C[C@@H]4C(=O)NCC(=O)N4[C@@H]3c3ccc(O)cc3)cc2)[C@@]12C(=O)Nc1ccc(I)cc12 | -0.259
8 | CC#CC(=O)Oc1ccccc1C=CC(=O)OCC | 0.066
9 | CCCC[C@@H]1C[C@H]1[C@@H](NC(=O)c1ccco1)c1ccccc1C(F)(F)F | 1.42

test system: not listed separately; assay: probe aInhba binding on compound microarray – biochemical, small-molecule microarray, 635/667 nm fluorescence, primary screen (AID 1148); settings: higher = more signal;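 further: score merges 667nm spot fluorescence with signal-to-noise for antibody binding to printed compounds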

Row | SMILES | composite z-score
10 | COCCOC(=O)N1C(=O)[C@@]2(c3ccccc31)[C@H](c1ccc(O)cc1)N1[C@H](c3ccccc3)[C@H](c3ccccc3)OC(=O)[C@H]1[C@@H]2C(=O)Nc1nc2ccccc2s1 | 0.225
11 | C=CCOC(=O)[C@H]1[C@@H]2C(=O)O[C@@H](c3ccccc3)[C@@H](c3ccccc3)N2[C@@H](c2ccc(OCCOC(=O)[C@H]3C[C@H]4C(=O)N[C@@H](CCCCN(C)C)C(=O)N4[C@H]3c3ccc(O)cc3)cc2)[C@]12C(=O)Nc1ccc(I)cc12 | 0.135
12 | NC(=O)[C@@H]1[C@H]2C(=O)O[C@H](c3ccccc3)[C@H](c3ccccc3)N2[C@H](c2ccc(O)cc2)[C@@]12C(=O)Nc1ccccc12 | -0.152
13 | CC(C)C[C@@H]1NC(=O)[C@H](C(C)C)NC(=O)[C@@]23C(=O)N[C@@H](Cc4ccccc4)C2[C@H](C)[C@@]2(C)O[C@H]2C3/C=C/CC/C=C/CNC1=O (some centres not stated) | 0.399
14 | COC(=O)C(CC#Cc1ccc2c(c1)[C@]1(C(=O)N2)[C@H](c2ccc(OCCO)cc2)N2[C@H](c3ccccc3)[C@H](c3ccccc3)OC(=O)[C@H]2[C@@H]1C(=O)Nc1nc2ccccc2s1)C(=O)OC | -0.157
15 | O=C1NC(=O)C2C1C=CC(C(O)c1cc(C(F)(F)F)cc(C(F)(F)F)c1)N2Nc1ccccn1 (configuration not stated) | -0.0059
16 | Cc1ccc(S[C@]2(C(=O)NCCCN(C)C)CC(=O)N(Cc3cc(C(F)(F)F)cc(C(F)(F)F)c3)[C@@H]2c2ccc(CO)cc2I)cc1 | 0.172
17 | C=C(C(=O)CC[C@@H](OC(=O)c1cccnc1)c1ccccc1OCCO)C(C)C | -0.0112
18 | COc1cc(NN2C(C(O)c3ccco3)C=CC3C(=O)N(c4ccccc4)C(=O)C32)cc(OC)c1OC (configuration not stated) | -0.153
19 | COC(=O)[C@@]1(Cc2ccc(OC)cc2)[C@H]2c3cc(C(=O)N(C)C)n(CCc4ccccn4)c3C[C@H]2CN1C(=O)c1ccccc1 | 1.17
20 | O=C(NC1CC1)[C@@H]1c2ccccc2C(=O)N(Cc2ccccc2Cl)[C@H]1c1ccc(CO)cc1 | 0.225
21 | COC(=O)[C@@]1(Cc2ccc(F)cc2)[C@H]2c3cc(C(=O)N(C)C)n(Cc4ccccc4)c3C[C@H]2CN1C(=O)c1ccccc1 | 0.218
22 | O=C1C2C=CC(C(O)CCc3ccccc3)N(Nc3ccccc3F)C2C(=O)N1c1ccccc1 (configuration not stated) | 0.131
23 | C=C[C@H](CO[Si](CC)(CC)CC)N(Cc1ccc(OC(C)=O)c(OC)c1)S(=O)(=O)c1ccc(Br)cc1 | 0.403
24 | O=C1O[C@@H](c2ccccc2)[C@@H](c2ccccc2)N2[C@@H](c3ccccc3OCCO)[C@]3(C(=O)Nc4ccc(C#CC5=CCCCC5)cc43)[C@@H](C(=O)N3CCCCCCC3)[C@H]12 | 2.23
25 | CCOC(=O)[C@H]1C/C=C/C[C@H](C(=O)OCC)C(=O)O[C@H]2[C@@H](OC)O[C@H](CO)[C@@H](OC(=O)c3c(OC)cccc3OC)[C@@H]2OC1=O | -0.0501
26 | CCC(CC)C(O)C1C=CC2C(=O)NC(=O)C2N1Nc1ccc(Cl)cc1Cl (configuration not stated) | 0.225
27 | CCOC(=O)C[C@H]1[C@H](OC(=O)c2ccc(C(=O)c3ccccc3)cc2)[C@@H](NC(=O)c2ccc3ccccc3c2)c2cc(OCCCO)ccc2N1C(=O)Cc1ccc(OC)cc1 | -0.102
